Measured values published in ChEMBL document CHEMBL1961873, “Compounds: GSK PKIS; Assays: Nanosyn kinase panel” (2012).

How the values were obtained:
[1] = target: T1, Inhibitor of nuclear factor kappa-B kinase subunit epsilon (Homo sapiens) (UniProt Q14164); details: at 1 µM;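 note: reported values are averaged percent inhibition figures against human IKKε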
T1 sequence (whole entry): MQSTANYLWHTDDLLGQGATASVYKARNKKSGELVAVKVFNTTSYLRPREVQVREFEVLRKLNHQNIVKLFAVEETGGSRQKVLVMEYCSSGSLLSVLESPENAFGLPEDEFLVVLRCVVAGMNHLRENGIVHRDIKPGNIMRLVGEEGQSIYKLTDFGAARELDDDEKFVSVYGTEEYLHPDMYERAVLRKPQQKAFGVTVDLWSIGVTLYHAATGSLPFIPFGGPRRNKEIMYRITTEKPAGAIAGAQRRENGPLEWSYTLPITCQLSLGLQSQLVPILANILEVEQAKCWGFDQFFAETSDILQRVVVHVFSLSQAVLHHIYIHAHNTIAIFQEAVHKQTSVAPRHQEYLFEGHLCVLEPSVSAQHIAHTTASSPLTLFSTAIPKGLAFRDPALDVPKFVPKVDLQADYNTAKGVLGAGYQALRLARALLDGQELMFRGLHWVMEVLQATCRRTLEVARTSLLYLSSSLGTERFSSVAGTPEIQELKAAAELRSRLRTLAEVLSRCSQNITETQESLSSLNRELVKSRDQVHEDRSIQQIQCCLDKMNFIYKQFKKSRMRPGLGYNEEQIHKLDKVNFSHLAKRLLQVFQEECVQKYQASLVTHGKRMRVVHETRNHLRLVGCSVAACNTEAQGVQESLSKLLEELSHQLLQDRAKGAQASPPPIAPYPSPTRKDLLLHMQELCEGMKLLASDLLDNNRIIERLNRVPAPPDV

[2] = target: T2, Serine/threonine-protein kinase Nek1 (Homo sapiens) (UniProt Q96PY6); details: at 0.1 µM
T2 sequence (whole entry): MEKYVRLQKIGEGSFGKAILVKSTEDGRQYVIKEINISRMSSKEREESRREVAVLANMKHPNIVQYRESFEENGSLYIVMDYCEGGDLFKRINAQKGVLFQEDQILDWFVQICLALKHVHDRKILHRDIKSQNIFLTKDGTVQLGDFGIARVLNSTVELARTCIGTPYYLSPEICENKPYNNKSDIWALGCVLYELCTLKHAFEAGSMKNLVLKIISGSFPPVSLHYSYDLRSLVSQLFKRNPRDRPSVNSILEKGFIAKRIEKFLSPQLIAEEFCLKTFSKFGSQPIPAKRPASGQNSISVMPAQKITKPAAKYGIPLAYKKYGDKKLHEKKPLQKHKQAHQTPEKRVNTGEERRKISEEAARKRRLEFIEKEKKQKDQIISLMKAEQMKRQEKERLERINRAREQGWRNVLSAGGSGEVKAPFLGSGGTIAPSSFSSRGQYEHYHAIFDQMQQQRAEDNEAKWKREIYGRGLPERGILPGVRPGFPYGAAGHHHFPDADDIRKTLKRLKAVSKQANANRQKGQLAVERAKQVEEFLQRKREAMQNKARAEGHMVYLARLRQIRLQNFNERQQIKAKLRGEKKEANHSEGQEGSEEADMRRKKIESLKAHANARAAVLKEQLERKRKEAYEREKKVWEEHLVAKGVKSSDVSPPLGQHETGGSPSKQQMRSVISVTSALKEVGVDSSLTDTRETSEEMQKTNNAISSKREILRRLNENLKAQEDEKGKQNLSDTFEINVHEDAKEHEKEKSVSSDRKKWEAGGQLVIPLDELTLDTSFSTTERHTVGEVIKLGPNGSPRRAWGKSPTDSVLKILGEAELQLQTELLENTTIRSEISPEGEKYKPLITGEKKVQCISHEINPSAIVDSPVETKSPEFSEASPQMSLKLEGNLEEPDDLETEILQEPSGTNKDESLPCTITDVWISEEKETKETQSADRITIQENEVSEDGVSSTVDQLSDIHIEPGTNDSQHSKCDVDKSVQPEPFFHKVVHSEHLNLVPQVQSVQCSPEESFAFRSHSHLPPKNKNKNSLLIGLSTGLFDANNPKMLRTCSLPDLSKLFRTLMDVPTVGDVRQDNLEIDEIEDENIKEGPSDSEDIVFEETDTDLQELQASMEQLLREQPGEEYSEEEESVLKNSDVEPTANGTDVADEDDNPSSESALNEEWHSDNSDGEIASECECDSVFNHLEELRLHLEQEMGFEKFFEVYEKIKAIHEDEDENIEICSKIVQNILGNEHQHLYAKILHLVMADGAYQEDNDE

[3] = target: T2, Serine/threonine-protein kinase Nek1 (Homo sapiens); details: at 1 µM
[4] = target: T3, Serine/threonine-protein kinase Nek2 (Homo sapiens) (UniProt P51955); details: at 0.1 µM
T3 sequence (whole entry): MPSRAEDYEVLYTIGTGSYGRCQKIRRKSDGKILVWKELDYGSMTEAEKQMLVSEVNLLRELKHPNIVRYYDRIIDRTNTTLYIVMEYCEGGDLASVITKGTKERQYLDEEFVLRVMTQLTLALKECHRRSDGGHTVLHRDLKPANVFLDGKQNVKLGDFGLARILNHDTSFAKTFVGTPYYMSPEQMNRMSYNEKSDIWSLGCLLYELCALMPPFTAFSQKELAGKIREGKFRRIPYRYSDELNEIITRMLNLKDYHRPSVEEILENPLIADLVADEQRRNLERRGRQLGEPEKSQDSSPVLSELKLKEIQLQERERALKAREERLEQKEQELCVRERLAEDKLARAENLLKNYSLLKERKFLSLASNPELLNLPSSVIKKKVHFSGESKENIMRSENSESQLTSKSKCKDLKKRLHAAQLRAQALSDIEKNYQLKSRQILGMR

[5] = target: T3, Serine/threonine-protein kinase Nek2 (Homo sapiens); details: at 1 µM
[6] = target: Serine/threonine-protein kinase Nek6 (Homo sapiens) (UniProt Q9HC98); details: at 0.1 µM
Chain of Serine/threonine-protein kinase Nek6 (Homo sapiens) (Q9HC98 whole entry): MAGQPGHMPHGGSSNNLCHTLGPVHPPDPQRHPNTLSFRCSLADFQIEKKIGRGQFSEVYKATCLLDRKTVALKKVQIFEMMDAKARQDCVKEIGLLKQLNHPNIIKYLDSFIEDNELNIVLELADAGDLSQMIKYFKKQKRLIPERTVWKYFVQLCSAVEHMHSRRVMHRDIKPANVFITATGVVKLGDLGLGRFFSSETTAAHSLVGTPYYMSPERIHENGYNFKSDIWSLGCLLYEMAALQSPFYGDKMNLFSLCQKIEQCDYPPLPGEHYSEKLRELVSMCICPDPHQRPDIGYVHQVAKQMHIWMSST

[7] = target: Serine/threonine-protein kinase Nek6 (Homo sapiens) (UniProt Q9HC98); details: at 1 µM
[8] = target: Serine/threonine-protein kinase Nek7 (Homo sapiens) (UniProt Q8TDX7); details: at 0.1 µM
Chain of Serine/threonine-protein kinase Nek7 (Homo sapiens) (Q8TDX7 whole entry, looked up): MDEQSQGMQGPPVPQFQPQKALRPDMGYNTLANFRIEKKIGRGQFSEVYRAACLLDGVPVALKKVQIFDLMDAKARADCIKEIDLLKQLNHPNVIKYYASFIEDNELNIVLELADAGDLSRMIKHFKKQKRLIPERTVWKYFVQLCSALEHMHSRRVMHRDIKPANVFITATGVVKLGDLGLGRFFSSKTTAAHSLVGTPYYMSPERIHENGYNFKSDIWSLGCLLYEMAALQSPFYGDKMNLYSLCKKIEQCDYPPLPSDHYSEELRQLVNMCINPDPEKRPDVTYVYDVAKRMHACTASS

[9] = target: Serine/threonine-protein kinase Nek7 (Homo sapiens) (UniProt Q8TDX7); details: at 1 µM
[10] = target: T4, Serine/threonine-protein kinase Nek9 (Homo sapiens) (UniProt Q8TD19); details: at 0.1 µM;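 note: reported value is the mean percent inhibition of NEK9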
T4 sequence (whole entry): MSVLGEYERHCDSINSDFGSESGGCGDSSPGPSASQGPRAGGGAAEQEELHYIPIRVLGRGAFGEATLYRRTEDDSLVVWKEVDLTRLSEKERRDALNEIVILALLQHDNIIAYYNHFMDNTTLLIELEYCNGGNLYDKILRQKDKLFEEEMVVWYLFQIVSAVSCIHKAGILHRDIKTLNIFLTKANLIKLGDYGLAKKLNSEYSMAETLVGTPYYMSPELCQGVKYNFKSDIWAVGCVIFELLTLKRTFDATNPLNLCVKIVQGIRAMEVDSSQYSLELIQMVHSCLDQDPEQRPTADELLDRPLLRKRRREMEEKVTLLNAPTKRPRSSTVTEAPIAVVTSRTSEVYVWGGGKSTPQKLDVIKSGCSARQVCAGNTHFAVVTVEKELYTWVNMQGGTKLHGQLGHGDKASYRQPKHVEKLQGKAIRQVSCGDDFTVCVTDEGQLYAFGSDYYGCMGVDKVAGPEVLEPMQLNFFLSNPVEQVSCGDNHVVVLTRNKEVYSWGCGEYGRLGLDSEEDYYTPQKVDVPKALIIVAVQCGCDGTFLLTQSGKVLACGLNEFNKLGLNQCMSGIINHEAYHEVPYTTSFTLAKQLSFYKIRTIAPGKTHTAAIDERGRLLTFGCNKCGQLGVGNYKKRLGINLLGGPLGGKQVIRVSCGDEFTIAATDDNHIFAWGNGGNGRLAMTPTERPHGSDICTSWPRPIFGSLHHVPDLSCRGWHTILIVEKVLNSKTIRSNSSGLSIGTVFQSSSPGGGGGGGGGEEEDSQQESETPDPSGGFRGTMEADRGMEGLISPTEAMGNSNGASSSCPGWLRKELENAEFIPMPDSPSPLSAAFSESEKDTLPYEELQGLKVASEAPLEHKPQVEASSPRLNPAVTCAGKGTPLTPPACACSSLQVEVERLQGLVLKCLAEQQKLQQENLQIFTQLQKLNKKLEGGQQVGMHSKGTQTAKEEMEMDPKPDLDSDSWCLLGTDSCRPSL

Row | SMILES | inhibition [1] [%] | inhibition [2] [%] | inhibition [3] [%] | inhibition [4] [%] | inhibition [5] [%] | inhibition [6] [%] | inhibition [7] [%] | inhibition [8] [%] | inhibition [9] [%] | inhibition [10] [%]
1 | Fc1ccc(-c2ncn(C3CCNCC3)c2-c2ccnc(Oc3ccc(Oc4ccccc4)cc3)n2)cc1 | 6.34 | 1.09 | 1.58 | 5.87 | 3.38 | -2.46 | 2.86 | 3.94 | 9.34 | 4.61
2 | C#Cc1cccc(Nc2ncnc3ccc(OCCCCNCCS(C)(=O)=O)cc23)c1 | 9.33 | 3.06 | 8.52 | 5.28 | 6.09 | 3.67 | 3.84 | 4.76 | 3.44 | 8.12
3 | c1ccc(-c2n[nH]cc2-c2ccnc(-c3ccc(OCCN4CCOCC4)cc3)c2)nc1 | -6.6 | 1.71 | -2.23 | -2.95 | -2.74 | -1.49 | -2.27 | -5.33 | -3.67 | –
4 | COc1cc(Nc2ncc(-c3ccccc3)o2)cc(OC)c1OC | 1.15 | -1.04 | 1.71 | -1.53 | -0.62 | -1.01 | -3.53 | -3.32 | 3.67 | 5.06
5 | NC(=O)c1ccc(Oc2nccc(-c3c(-c4ccc(F)cc4)ncn3C3CCNCC3)n2)cc1 | 7.38 | 4.02 | 5.01 | 6.78 | 5.63 | 1.6 | 1.67 | 3.46 | 9.69 | 6.05
6 | COC(=O)Nc1nc2ccc(Sc3ccc(NC(=O)Nc4cc(C(F)(F)F)ccc4F)cc3)cc2[nH]1 | -1.36 | -0.58 | 1.18 | 0.6 | -0.82 | 0.73 | -0.98 | -0.35 | -3.05 | -1.77
7 | Fc1ccc(-c2ncn(C3CCNCC3)c2-c2ccnc(Oc3ccc(F)c(F)c3)n2)cc1 | 4.67 | 2.19 | 0.52 | 5.55 | 4.23 | 0.84 | 2.1 | 3.19 | 6.72 | 6.39
8 | COc1cc(Nc2ncc3c(C)nc(-c4cccc(Oc5ccccc5)c4)n3n2)cc(OC)c1OC | 21.3 | 2.64 | 11.3 | 7.11 | 31.6 | 2.7 | -0.99 | 4.1 | 1.98 | 29
9 | O=C(Nc1n[nH]c2nc(-c3ccc(O)cc3)c(Br)cc12)C1CC1 | 12.2 | 3.52 | 11.2 | 6.4 | 9 | 3.51 | 15.2 | 13.2 | 46.3 | 13.9
10 | Clc1ccc(CNc2nccc(-c3cnn4ncccc34)n2)cc1 | -0.99 | 0.32 | 19.8 | 0.93 | 0.52 | 3.94 | -1.91 | -2.2 | 0.48 | -0.09
11 | COc1ccc2cc(-c3c(-c4ccncc4)nc(-c4ccc([S+](C)[O-])cc4C)n3C)ccc2c1 (centres undefined) | -2.02 | 0.36 | 0.54 | -0.64 | -0.11 | 0.58 | 1.1 | 2.37 | 0.01 | 3.4
12 | CCc1ccc(Oc2nccc(-c3c(-c4ccc(F)cc4)ncn3C3CCNCC3)n2)cc1 | 6.86 | 2.27 | 1.69 | 4.75 | 2.36 | 2.41 | 0.8 | 2.65 | 5.98 | -0.95
13 | Cc1ccc(C(=O)NC2CCC2)cc1-c1ccc(C(=O)NCC2CC2)cc1 | 2.96 | 0.93 | 3.06 | 4.6 | 3.71 | -0.33 | 1.33 | 3.14 | 2.04 | 4.75
14 | N#Cc1ccc(Oc2nccc(-c3c(-c4ccc(F)cc4)ncn3C3CCNCC3)n2)cc1 | 5.32 | 2.19 | 2.49 | 4.13 | 4.63 | 3.13 | 3.68 | 3.62 | 6.16 | 9.06
15 | COc1ccc2ncn(-c3cc(O[C@H](C)c4ccccc4Cl)c(C(N)=O)s3)c2c1 | 4.23 | 4.81 | 24.8 | 5.9 | 10.3 | 0.15 | 0.34 | 3.12 | 6.32 | 31.8
16 | O=C(Nc1n[nH]c2cc(-c3cc(F)ccc3F)ccc12)C1CC1 | 6.78 | 1.23 | 0.65 | 3.53 | 2.03 | 1.92 | -0.92 | 6.28 | 3.5 | 11.6
17 | CCC(=O)Nc1ccc(C)c(-c2ccc(C(=O)NCC3CC3)cc2)c1 | 4.21 | 2.34 | 2.64 | 4.55 | 0.77 | 2.45 | 0.12 | 3.13 | 8.32 | 8.46
